Inconclusive results are not listed. Activity calls are given as the source filed them. No rule for the calls is given here.

This assay can be described thus: growth inhibition of wild-type RFP versus H38-humanized GFP E. coli, dose response, H38 mutant GFP vs wild-type RFP, cherry-pick (AID 977627). The settings on record: E. coli H38 humanized ribosome GFP strain, fluorescence, 24 h; activity: measured here: wild-type RFP strain growth, at 50 µM, stronger effect = lower value; series mostly up to 50 µM; activity change, negative = inhibition: at the top concentration.
Take `CCOc1ccccc1NC(=O)c1ccc2ccccc2c1`: the “activity change, negative = inhibition” value was 5.48 (inactive) and the activity was determined as 5.09%.

Take `Cc1noc(C)c1NC(=O)Nc1ccc2c(c1)C(=O)N([C@H](C)CO)C[C@@H](C)[C@@H](CN(C)C(=O)Nc1ccc3c(c1)OCO3)OCCCC[C@@H](C)O2`: the activity was -3.93%.

For `CC1(Cc2ccccc2C#N)C(=O)Nc2cc(-c3ccccc3Cl)ccc21` (stereo not given), the activity is -20%.

For the molecule `COC(=O)c1c(NC(=O)CCC(=O)O)sc(Cc2ccccc2)c1C`, the activity was -41.2%.

(Values after PubChem BioAssay AID977627 (Broad Institute, 2014).)
